Shown are actives, neighbours in structure and some others; about 2.4% of the full set was active somewhere.
WRN helicase inh: WRN helicase (human) inhibition | Q14191 | WRN helicase unwinding, fluorescent forked duplex, kinetic | Potency, µM (doses to about 114 µM), for inactives: at the highest dose activity change, negative = inhibition, most hits filed as inhibitors | 360,000 tested, 0.46% active | AID 651768; note: % is set by controls: 0 for no effect and ±100 for the full control effect; nearly all actives have a fitted effect of over 55% in size
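Enzyme (20 nM final) and test compound sit together 15 min at room temperature before substrate addition. Substrate is a single-forked duplex oligonucleotide (100 nM) labelled with fluorophore and quencher, with 2 mM ATP; helicase unwinding raises red fluorescence, read kinetically.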
POLI inh: blocks human DNA polymerase iota activity; Potency, µM (doses to about 115 µM), for inactives: at the highest dose activity, negative = inhibition, hits mostly inhibitors; 390,000 tested, 1% active; AID 588590; Pol iota fluorescent replication assay, 10 min
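Fluorescent replication assay read twice, at 0 min and 10 min after adding 50 nM (final) substrate. Enzyme (10 nM) and compounds were first incubated 15 min at room temperature; enzyme-free buffer wells were negative controls.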
FEN1 inh: blocks human flap endonuclease 1; Recombinant FEN1 flap cleavage, fluorescence, 15 min; Potency, µM (series often up to 114 µM), for inactives: at the top dose activity change, negative = inhibition, actives largely listed as inhibitors; 390,000 tested, 0.35% active; AID 588795; note: % is set by controls: 0 for no effect and ±100 for the full control effect; nearly all actives have a fitted effect of over 65% in size
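Reaction started by adding substrate (50 nM final) to 10 nM enzyme after 15 min room-temperature compound preincubation. Reads at 0 and 15 min, with data normalized and fitted to a four-parameter Hill equation.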
Pol beta inh: DNA polymerase beta (human) inhibition; 340,000 tested, 1.3% active; Pol beta primer extension/strand displacement, fluorescence kinetic; AID 485314; Potency, µM (top dose mostly 114 µM), without a hit: at the highest dose activity change, negative = inhibition, most hits filed as inhibitors; note: % is set by controls: 0 for no effect and ±100 for the full control effect
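Reaction started by 50 nM substrate onto compound-treated Pol beta (10 nM, 15 min preincubation, room temperature); plates read at 0 min and 10 min. Normalized concentration-effect data fitted by four-parameter Hill equation.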
POLH inh: blocks human DNA polymerase eta activity. Q9Y253. recombinant Pol eta, fluorescent DNA replication assay. Potency, µM (series often up to 114 µM), for the others: at the highest dose activity change, negative = inhibition, hits mostly inhibitors. 390,000 tested, 1.2% active. AID 588591; note: % is set by controls: 0 for no effect and ±100 for the full control effect
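Pol eta at 10 nM preincubated with compounds 15 min at room temperature; reaction started with fluorescent substrate (50 nM final) and read kinetically at 0 and 10 min.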
POLK inh: DNA polymerase kappa (human) inhibition | purified Pol kappa, fluorescent DNA synthesis assay, 10 min | Potency, µM (titrated, usually from 107 µM), without a hit: top-dose activity, negative = inhibition, actives largely listed as inhibitors | 400,000 tested, 0.53% active | AID 588579; note: % is set by controls: 0 for no effect and ±100 for the full control effect
Target sequence (Q9UBT6 whole entry, looked up): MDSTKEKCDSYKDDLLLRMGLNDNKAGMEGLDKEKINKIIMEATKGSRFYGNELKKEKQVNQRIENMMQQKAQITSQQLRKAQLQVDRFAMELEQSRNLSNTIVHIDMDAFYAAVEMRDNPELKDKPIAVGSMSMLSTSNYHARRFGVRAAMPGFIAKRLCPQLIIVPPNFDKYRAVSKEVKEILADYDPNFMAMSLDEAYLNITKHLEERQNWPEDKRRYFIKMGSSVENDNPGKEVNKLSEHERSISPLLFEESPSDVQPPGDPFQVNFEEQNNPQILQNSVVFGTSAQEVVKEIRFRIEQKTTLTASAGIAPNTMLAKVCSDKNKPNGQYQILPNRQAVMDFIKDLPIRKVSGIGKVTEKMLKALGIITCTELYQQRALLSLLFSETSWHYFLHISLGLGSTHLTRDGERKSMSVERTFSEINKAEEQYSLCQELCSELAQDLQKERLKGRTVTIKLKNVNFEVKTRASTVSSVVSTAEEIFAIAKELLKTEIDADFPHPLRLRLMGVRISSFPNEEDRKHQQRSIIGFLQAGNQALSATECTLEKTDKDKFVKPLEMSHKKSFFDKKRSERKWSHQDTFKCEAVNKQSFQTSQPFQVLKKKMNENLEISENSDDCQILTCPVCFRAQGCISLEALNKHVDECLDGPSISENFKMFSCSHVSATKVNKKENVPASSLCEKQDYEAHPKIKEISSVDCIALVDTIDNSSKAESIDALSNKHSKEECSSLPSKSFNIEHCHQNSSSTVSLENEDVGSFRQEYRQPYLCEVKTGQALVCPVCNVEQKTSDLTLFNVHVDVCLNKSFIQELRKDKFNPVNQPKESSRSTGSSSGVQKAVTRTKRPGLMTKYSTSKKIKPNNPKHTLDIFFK
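Fluorescent qHTS in 1536-well format: enzyme (10 nM) and compound sat 15 min at room temperature before 50 nM substrate (final) was added. Signal taken at 0 and 10 min; no-enzyme buffer wells were negative controls.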
Numbers without * were called inactive; ? = inconclusive; nt = not tested or not shown; [ ] = remark or other dose. Calls come from the whole dose curve; as a rule, active = well fitted curve in the direction sought with a large enough effect; inconclusive = small, poorly fitted or top-dose-only effect, or another doubt; inactive = no such curve, though single readings can be large; an effect the other way counts as inactive or inconclusive. Potency is the fitted concentration of half-maximal effect.

SMILES | WRN helicase inh | POLI inh | FEN1 inh | Pol beta inh | POLH inh | POLK inh
O=C1C(c2ccc(F)cc2)N(Cc2ccccc2Cl)C(=O)CN1C1CCCCC1 (stereo unspecified) | nt | 1% | -5% | -1% | 2% | -7%[60.1 µM]
CCOc1cc(C(=O)N/N=C/C2CC=CCC2)cc(OCC)c1OCC (stereo unspecified) | -27%[57.1 µM] | 10% | 9% | 1% | -19% | 4%
Cc1[nH]n(-c2ncc(-c3ccc(Cl)cc3)s2)c(=O)c1C(c1ccc(Cl)cc1)C(C#N)C#N (stereo unspecified) | ? | -28% | -30% | 18µM* | 32µM* | ?
Cc1cc(=O)[nH]c2nnc(SCC(=O)Nc3ccc(OC(F)(F)F)cc3)n12 | nt | 31% | 14% | 16% | -5% | -2%[60.1 µM]
COc1ccc(/C=N/Nc2cc(C)nc3ccccc23)cc1 | ? | ? | 40µM* | 79µM* | ? | -23%
COc1cc(/C=C(/C(=O)O)c2ccc(-c3ccccc3)cc2)cc(OC)c1OC | -22% | 27% | -1% | 50µM* | ? | -11%
COc1cc(NCCCCCCN)c2ncccc2c1OC | 50µM* | 11µM* | ? | nt | 45µM* | -10%
O=C(O)c1cc(N/N=C/c2cccs2)ccc1Cl | nt | nt | nt | 22µM* | nt | nt
COc1ccc(Cl)cc1NS(=O)(=O)c1ccc2[nH]c3c(c2c1)CCCC3 | nt | 9% | -5% | 17% | -16% | -3%
CCOC(=O)c1ccc(NC(=O)CSc2c(C(C)C)cnc3c2c(=O)n(C)c(=O)n3C)cc1 | nt | -2% | 10% | 18% | -12% | -14%[60.1 µM]
Nc1cccn2c(-c3ccc(Cl)c(Cl)c3)cnc12 | -19% | 13µM* | -27% | -14% | -4% | -13%
Cc1ccc(C)c(CN2C(=O)c3ccccc3Sc3ccc(C(=O)NCc4ccco4)cc32)c1 | nt | -1% | -1% | 3% | -11% | -12%[60.1 µM]
COc1ccc(/C=C2\SC(=S)N(C(C(=O)O)c3ccccc3)C2=O)c(OC)c1 (stereo unspecified) | -8% | ? | -4% | -5% | -23% | -9%
CCCc1ccc(OC(C)c2nc(-c3ccc(-n4cccc4)cc3)no2)cc1 (stereo unspecified) | nt | -8% | -15% | 19% | nt | -4%
Cc1ccc(NC(=O)NNC(=O)COc2ccc3ccccc3c2)cc1 | -33% | ? | -5% | 79µM* | -1% | -19%
CC1=NN(c2ccccc2)C(=O)C1C=Nc1ccccc1O (stereo unspecified) | 0% | 15% | -5% | -1% | -24% | 7%
CC[C@H](C)C(C(=O)N1CCN(C(=O)OC(C)(C)C)CC1)n1cc(C(Cc2ccc(O)cc2)NC(=O)OC(C)(C)C)nn1 (stereo partly specified) | 8% | 6% | 10% | 20% | -16% | 18%
Cc1ccc(-n2c(O)c(C=Nc3cc(C)on3)c3ccccc3c2=O)c(C)c1 | 50µM* | 2% | -18% | ? | -11% | -16%
C[n+]1ccc(/C=C/c2ccc(F)cc2)c2ccccc21 | nt | -29% | -7% | nt | nt | -28%
O=C(CCCCCCCCC(=O)N/N=C/c1ccco1)N/N=C/c1ccco1 | ? | ? | 0% | 50µM* | -12% | -26%
O=c1c(C(c2ccc(Cl)cc2)c2c(O)nc3n(c2=O)CCS3)c(O)nc2n1CCS2 | -9%[11.6 µM] | ? | 6% | -23% | 89µM* | ?
Cc1cc2oc(C(=O)N(Cc3ccc(N(C)C)cc3)Cc3ccco3)c(C)c2cc1Cl | nt | ? | -8% | 14% | nt | 2%
COc1ccc(-n2ncc3c(N4CCC(C(N)=O)CC4)ncnc32)cc1 | 9% | 1% | -6% | ? | -23% | -11%
CCNc1ccc(Br)cc(C(=O)/C=C/c2ccc(Cl)cc2Cl)c1=O | ? | 8.9µM* | ? | 13µM* | 14µM* | ?
O=C(Nc1ccc(OC(F)(F)F)cc1)c1noc2c1CCCC2 | nt | 35% | 2% | -20% | nt | -9%
SMILES | WRN helicase inh | POLI inh | FEN1 inh | Pol beta inh | POLH inh | POLK inh
CCOc1ccc(NC(=O)CN2CCCN(Cc3cc(C)ccc3C)S2(=O)=O)cc1 | nt | 89µM* | ? | -19% | -11% | ?
CC1(N2CCOCC2)CC2(O)C(=[N+]1[O-])CCc1c2no[n+]1[O-] (stereo unspecified) | ? | ? | ? | 2% | 18µM* | ?
CCn1c(CSc2nnc(-c3ccncc3)n2C)nc2cc(C(=O)O)ccc21 | 71µM* | 25µM* | ? | -25% | -23% | -9%
CN(C)c1ccc(/C=[N+]2\C(=O)CC(=O)NC2=O)cc1 | nt | 18% | -5% | nt | nt | -3%
Cc1cc(C)c2c(c1)C1C=CCC1C(C(=O)O)N2 (stereo unspecified) | nt | ? | 22µM* | nt | nt | 28µM*
COc1cc(OC)c(NC(=O)c2noc3c2CSc2ccccc2-3)cc1Cl | nt | -4% | -3% | 2% | -17% | -40%
COc1cc(/C=C/C(=O)OCC(=O)Nc2ccc(S(N)(=O)=O)cc2)ccc1O | -14% | ? | -16% | 1% | 50µM* | ?
Cc1ccc2c(c1)c1nnc(SCC(=O)Nc3ccccc3C(F)(F)F)nc1n2CC(=O)O | -21% | 31% | -2% | 2% | -8% | 7%
Cc1cc(N(C)C)c(C)cc1/C=C/c1ccnc2ccccc12 | nt | 89µM* | -3% | nt | nt | -19%
O=C(O)C1C2C=CC(C2)C1C(=O)NCCc1ccncc1 (stereo unspecified) | 2% | -13% | 4% | 50µM* | ? | -19%
CCn1c(SCC(=O)N2CCC(C)CC2)nnc1-c1ccccc1O | nt | ? | -9% | -2% | -7% | -6%[60.1 µM]
CNc1ccc(Br)cc(C(=O)/C=C/c2ccc(OC)cc2)c1=O | -8%[11.6 µM] | ? | 4% | 28µM* | ? | -17%
CCOc1ccccc1NC(=O)c1cc(-c2ccncc2)nc2c(Cl)cccc12 | -22% | -10% | 2% | 16µM* | -4% | -16%
O=C(OCc1cc(=O)n2c(n1)sc1ccccc12)c1ccc(O)cc1O | -12%[57.1 µM] | 40µM* | 10% | 2.8µM* | ? | 79µM*
Cc1ccc2c(c1C)NC(C(=O)O)C1CC=CC21 (stereo unspecified) | 40µM* | ? | 56µM* | 2.5µM* | 3.5µM* | 3.2µM*
CCN(c1ccc(C)cc1C)S(=O)(=O)c1nnc(NC(=O)C(C)C)s1 | -2% | 10% | 16% | -3% | -11% | -17%
O=C(CN1C(=O)COc2ccc(S(=O)(=O)N3CCOCC3)cc21)N1CCN(c2cccc(C(F)(F)F)c2)CC1 | nt | 27% | -3% | -1% | -21% | -6%
CCNC(=O)c1c(NC(=O)c2cc(=O)c3ccc(C)c(C)c3o2)sc2c1CCCC2 | nt | -6% | 4% | 21% | 4% | 14%
CN(C)c1ccc(/C=C/c2ccnc3ccccc23)cc1N | nt | 79µM* | -11% | nt | nt | -16%
COc1cc2nc(N(C)C)nc(NC3CCN(C)CC3)c2cc1OC | nt | 25µM* | 28µM* | nt | nt | ?
COc1c(Br)cc(/C=N/n2c(-c3ccccc3)n[nH]c2=S)c(O)c1Br | ? | ? | ? | 3.5µM* | 79µM* | 2µM*
